The record followed here is PubChem BioAssay (NCATS).

Each structure is given as a SMILES string. Records with an inconclusive call do not appear. A number with no mark means an inactive call. The source made the active and inactive calls. Calls follow the shape of the full dose curve.

Vitamin D3 receptor (Homo sapiens), sequence (P11473 whole entry, looked up): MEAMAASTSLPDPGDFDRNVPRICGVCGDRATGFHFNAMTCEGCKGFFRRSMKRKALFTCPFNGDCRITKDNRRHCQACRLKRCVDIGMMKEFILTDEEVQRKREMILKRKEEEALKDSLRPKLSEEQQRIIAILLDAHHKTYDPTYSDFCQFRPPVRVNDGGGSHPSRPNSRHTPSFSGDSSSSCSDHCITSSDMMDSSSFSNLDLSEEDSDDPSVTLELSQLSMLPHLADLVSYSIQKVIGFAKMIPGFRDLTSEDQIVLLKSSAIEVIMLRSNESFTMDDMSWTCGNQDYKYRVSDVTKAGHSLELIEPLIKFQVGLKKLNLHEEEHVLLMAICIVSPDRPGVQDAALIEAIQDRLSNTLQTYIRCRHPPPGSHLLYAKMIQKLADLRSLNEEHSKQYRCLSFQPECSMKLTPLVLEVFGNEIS

The target in this test is Vitamin D3 receptor (Homo sapiens) (UniProt P11473). The test can be described thus: qHTS assay for small molecule agonists of vitamin D receptor signaling (AID 588543). As to conditions: HEK293T VDR-UAS-bla, beta-lactamase ratio, 16 h; series mostly up to 76.8 µM; activation: at the top concentration. From the text:
NIH Chemical Genomics Center [NCGC]
U.S. Environmental Protection Agency [EPA]
National Institutes of Environmental Health Sciences [NIEHS]
National Toxicology Program [NTP]
The Vitamin D receptor (VDR) is a member of nuclear hormone receptor superfamily and it plays a critical role in calcium homeostasis and bone metabolism. It plays a role in inducing cell differentiation, inhibiting cell growth and in thrombogenicity. So, VDR that mediates these effects represents a pharmacological target in prevention and treatment of hyperproliferative malignancies, such as cancer and psoriasis, cardiovascular, immunological, inflammatory and renal diseases etc.
NCGC Assay Protocol Summary
Using a beta-lactamase reporter-gene under control of Vitamin D receptor (VDR) response element, a cell-based assay [GeneBLAzer (VDR -UAS-bla assay developed by Invitrogen] was used to measure VDR ligands signaling. GeneBLAzer VDR -UAS-bla HEK293T cells were used with assay medium containing 2% charcoal-stripped FBS. The assay was performed in clear bottom black Greiner 1536-well plates. 1-alpha,25-Dihydroxy vitaminD3 was used as a positive control in the screen. Library compounds were measured for their ability to stimulate the reporter gene activity. Compounds were screened in a titration series in 1536-well format. The fluorescence intensity (405 nm excitation, 460/530 nm emission) was measured using an EnVision plate reader. Data was normalized relative to 1-alpha,25-Dihydroxy vitaminD3 control (50 nM, 100%) and DMSO only wells (basal, 0%). Concentration-response titration points for each compound were fitted to the Hill equation yielding concentrations of half-maximal stimulation (EC50) and maximal response (efficacy) values.
qHTS protocol for VDR beta-lactamase assay in agonist mode
[Step] [Parameter] [Value] [Description]
1. Reagent; 6 uL; 2000 cells/well
2. Incubation; 37 C for 5 hrs
4. Controls (1-alpha,25-Dihydroxy vitaminD3); 23 nL,
- Final concentrations of 50 nM and 15 nM in two columns
5. Incubation; 37 C for 16 hrs
6. Detection reagent; 1 uL of CCF4-dye
7. Incubation; RT for 2 hrs
8. Detection; Fluorescence; Envision plate reader
For orientation: In qHTS, concentration-response curves come from the screen itself.
In the case of `Cc1cccc(O)c1C`, the “activation” value is -0.34%.
With `C=C(C)c1ccccc1`, the “activation” value is 3.46%.
Consider `ClC1=C(Cl)C(Cl)(Cl)C(Cl)=C1Cl`, for which the result was inactive.
As to `O=C=Nc1ccc(Cc2ccc(N=C=O)cc2)cc1`, the “activation” value is 3.08%.
On to `CC/C(=C(\c1ccccc1)c1ccc(OCCN(C)C)cc1)c1ccc(O)cc1`, for which the “activation” value was 2.12%.
The same measure, in the same setting: the figure for `CO[C@H]1/C=C/O[C@@]2(C)Oc3c(C)c(O)c4c(O)c(c5c(c4c3C2=O)NC2(CCN(CC(C)C)CC2)N=5)=NC(=O)/C(C)=C\C=C\[C@H](C)[C@H](O)[C@@H](C)[C@@H](O)[C@@H](C)[C@H](OC(C)=O)[C@@H]1C` is -1.9%.
Consider `Cc1cc(C(C)(C)CC(C)(C)C)ccc1OCCOCC[N+](C)(C)Cc1ccccc1`, for which the “activation” value was -5.03%.
Still for that read-out and setting: the figure for `O=Cc1ccc(Cl)c(Cl)c1` is 0.184%; for `Cc1cc(Nc2ccc(O)cc2)ccc1N` it is 2.47%.
For the compound `O=C1OC(O)C(C(Cl)Cl)=C1Cl` (centres undefined), the “activation” value was 2.43%.
With `Cc1cc(O)c(C(C)(C)C)cc1Sc1cc(C(C)(C)C)c(O)cc1C`, the outcome was inactive.
For `CC1CCC(C(C)C)C(O)C1` (centres undefined), the “activation” value is 1.41%.
The same measure, in the same setting: the figure for `CCCCCC/C(C=O)=C\c1ccccc1` is 0.371%; for `CC1(C)CCC(C)(C)c2cc(C(=O)Nc3ccc(C(=O)O)cc3)ccc21` it is 0.402%.
For the compound `CN1[C@H]2CC(OC(=O)[C@H](CO)c3ccccc3)C[C@H]1[C@H]1O[C@H]12` (some centres undefined), the result was inactive.
Consider `Cc1ccc(S(=O)(=O)Oc2ccc(N=Nc3ccc(-c4ccc(N=Nc5c(O)ccc6cc(S(=O)(=O)O)cc(S(=O)(=O)O)c56)c(C)c4)cc3C)cc2)cc1`, for which the “activation” value is -1.22%.
Same read-out and setting: the figure for `CCC(C)Nc1ccc(NC(C)CC)cc1` (centres undefined) is -3.37%; for `CNc1ccc(O)cc1` it is 5.16%.
As to `c1cc(OCC2CO2)cc(OCC2CO2)c1` (centres undefined), the outcome was inactive.
